Experimental data from publication PMC4552634, “A New Set of Chemical Starting Points with Plasmodium falciparum Transmission-Blocking Potential for Antimalarial Drug Discovery” (PLoS ONE, 2015).
Where two headings read alike, the source gives them in different places. In all, about 13,000 compounds went through this assay and about 3,200 (25%) showed an effect of 50% or more. The list shows a part of the results.

Tested on: P. falciparum stage V gametocytes
Design: BacTiter-Glo ATP luminescence viability of purified stage V gametocytes in 384-well plates, per cent inhibition versus DMSO
Conditions: 48 h, 5 µM, inhibitor

Compound | % Inhibition [%] | % Inhibition (% Inhibition) [%]
CC(C)NCc1cccc(-c2ccc(NC(=O)c3ccc(F)cc3)cc2)c1 [TCMDC-132666] | -42.89 | 
COc1cccc(C23N=C(Nc4nc5ccccc5[nH]4)NC2(c2cccc(OC)c2)NC(Nc2nc4ccccc4[nH]2)=N3)c1 (stereo not drawn) [TCMDC-139087] | 19.76 | 
CC1(C)N=C(N)N=C(N)N1c1cc(Cl)c(Cl)cc1Cl [TCMDC-124503] | -35.38 | 
Cn1nc(C(F)(F)F)c(-c2ccc(Br)cc2)c1NC(=O)Nc1ccc(F)cc1F [TCMDC-124576] | 44.22 | 
COc1ccc(Cn2c(SCc3ccc(C)cc3)nc3cc(OC)c(OC)cc3c2=N)cc1Cl [TCMDC-125587] | 96.33 | 
COc1ccc2ncc(Cl)c(CCN3CCC(NCc4ccc5c(n4)NC(=O)CS5)CC3)c2c1 [TCMDC-141807] | -3.776 | 
CC(=O)Nc1nc(C(=O)Nc2cccc(-c3ccc(-c4nc5ccc(F)cc5[nH]4)cc3)c2)cs1 [TCMDC-137126] | 7.232 | 
Cc1nc2ccc3ccc(CNc4ccc5c(c4)CN([C@@H](CCC(=O)O)C(=O)O)C5=O)cc3c2c(=O)[nH]1 [TCMDC-131928] | 20.65 | 
Cc1cccc2[nH]c(-c3cccc(-c4ccc(NC(=O)C5CCCO5)cc4)c3)nc12 (centres unmarked) [TCMDC-136969] | -0.7596 | 
Cc1ccccc1C1CCN(C2CCC(NC(=O)c3cncc(-c4ccccc4)c3)CC2)CC1 (centres unmarked) [TCMDC-134111] | -71.64 | 
COc1ccc2ncc(F)c(CCN3CC[C@H](NC(=O)c4ccc5c(n4)NC(=O)CS5)[C@H](O)C3)c2n1 [TCMDC-135907] | -25.82 | 
Cc1nccc2c(NC(=O)N[C@@H]3CCN(c4ncc(C(F)(F)F)cc4Br)C3)cccc12 [TCMDC-141942] | 13.41 | 
O=C(N[C@H]1CCN(Cc2ccc(OCCN3CCNCC3)c(Br)c2)C1)c1ccc(Cl)c(Cl)c1 [TCMDC-140284] | 61.32 | 
CN(C)CCCOc1ccc(CN2CC[C@H](NC(=O)c3ccc(Cl)c(Cl)c3)C2)cc1Br [TCMDC-140283] | 16.89 | 
O=C(Nc1cccc(CN2CCCN(Cc3ccc(O)cc3)CC2)c1)c1cc2ccccc2s1 [TCMDC-141878] | 32.43 | 
O=C(NCCCN1CCOCC1)c1csc(Nc2ccc(Cl)c(Cl)c2)n1 [TCMDC-123719] | -63.94 | 
Oc1cccc2c1CC(NCc1ccccc1)CC2 (centres unmarked) [TCMDC-137987] | 8.096 | 
CC(N)(Cc1ccc(O)cc1)c1nn[nH]n1 (centres unmarked) [TCMDC-131387] | -7.705 | 

Compound | % Inhibition [%] | % Inhibition (% Inhibition) [%]
CCNC(=O)N1CCN(c2nc(-c3ccccc3)nc(COC)c2Cc2ccc(C)cc2)CC1 [TCMDC-124783] | 37.5 | 
O=S(=O)(NC1CCN(c2ccnc3cc(Cl)ccc23)C1)c1ccc(F)cc1 (stereo not drawn) [TCMDC-133654] | 5.841 | 
COc1cc2c(cc1C(F)(F)F)N(C(=O)Nc1cc(F)c(F)c(-c3cccnc3)c1)CC2 [TCMDC-139061] | 5.239 | 
Cc1cccc(-c2nn(-c3ccccc3)c3[nH]c(=O)c(CNC4CCCC4)cc23)c1 [TCMDC-136663] | 9.349 | 
O=C(Nc1ccc(Cl)c(Cl)c1)Nc1ccc2nccc(N3CCNCC3)c2c1 [TCMDC-139452] | -0.1389 | 
O=C(O)CNCC(O)c1ccccc1 (centres unmarked) [TCMDC-131775] | 4.722 | 
O=C(/C=C/c1ccc(Cl)c(Cl)c1)NCCCCCN1CCCC(CNC(=O)c2sc3ccccc3c2Cl)C1 (centres unmarked) [TCMDC-139583] | 81.46 | 
COc1cccc(NC(=O)N2CCOC(CCN3CCC4(CCc5ccccc54)CC3)(c3ccc(Cl)c(Cl)c3)C2)c1 (centres unmarked) [TCMDC-135330] | -52.33 | 
CC[C@@]1(O)C(=O)OCc2c1cc1n(c2=O)Cc2c-1nc1cc3c(cc1c2CN1CCOCC1)OCO3 [TCMDC-131876] | 7.387 | 
Nc1nc2cccc3ccc4cccc1c4c32 [TCMDC-142055] | 15.08 | 
Cc1cc(CN2CC[C@H](NC(=O)c3ccc(Cl)c(Cl)c3)C2)ccc1OCCN1CCNCC1 [TCMDC-140280] | 58.57 | 
C/C=C1\CN2CC[C@H]1C[C@H]2[C@H](O)c1ccnc2ccc(OC)cc12 [TCMDC-138275] |  | 1.908
O=C(Nc1ccc(Oc2ccccc2)cc1)N[C@@H](Cc1ccc(O)cc1)C(=O)NC1CCN(Cc2ccc(O)c([N+](=O)[O-])c2)C1 (stereo partly drawn) [TCMDC-140421] | 0.03751 | 
Cc1nnsc1C(=O)Nc1cccc(-c2cccc(-c3nc4ccc(F)cc4[nH]3)c2)c1 [TCMDC-137081] | 77.92 | 
O=C(Nc1ccncc1)Nc1ccc2c(c1)CCN(C1CCC1)CC2 [TCMDC-135949] | 33.65 | 
Cc1[nH]c(C)c(-c2ccc(-c3ccc(Cl)cc3)nc2)c(=O)c1Cl [TCMDC-136301] | 72.82 | 
CC(C)N(C(=O)CSc1nc2cc(Cl)ccc2c(=O)n1Cc1ccccc1)C(C)C [TCMDC-123612] | 6.529 | 
